The text below walks through data of the supplement of paper PMC6522484.

± gives the standard deviation of the averaged measurements.

Experiment [1] deals with DLD1. Briefly: cell viability (CellTiter-Glo) relative to plate median (fraction of plate median); higher = more viable cells. The following applies: 5 µM; treatment time 24 h; reporter: 7TFP. The method, boiled down:
(§1)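 Library compounds were added at a final concentration of 5 µM for 24 h to colorectal cancer cells stably transduced with a lentiviral TCF/Wnt firefly luciferase reporter. Reported values are firefly luciferase or CellTiterGlo luminescence, normalised per well to the plate median. Each value averages two independent replicates.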
(In general: Cellular ATP, detected with luciferase, serves as a proxy for viable cell number.)

Experiment [2] concerns HCT116. The description is as above. To be noted: 5 µM; treatment time 24 h; reporter: TCF4/Wnt. The method, boiled down: as §1
The subject of experiment [3] is SW480. Described as above. To be noted: 5 µM; treatment time 24 h; reporter: 7TFP. The method, boiled down:
as §1

Experiment [4] relates to DLD1. Briefly: TCF/Wnt firefly luciferase reporter signal relative to plate median (fraction of plate median); higher = higher Wnt reporter signal. To be noted: 5 µM; treatment time 24 h; reporter: 7TFP. The method, boiled down:
as §1
For orientation: In a reporter assay the amount or activity of a reporter protein is the signal.

In experiment [5] the test system is SW480. The description is as above. The following applies: 5 µM; treatment time 24 h; reporter: 7TFP. The method, boiled down:
as §1

In the case of `Cc1cc(=O)c2c(O)cc(O)c(C)c2o1`, the cell viability in experiment [1] was determined as 0.906 ± 0.061; in experiment [2], 0.873 ± 0.034; in experiment [3] it was 0.9105 ± 0.0035. The figures for the “TCF/Wnt firefly luciferase reporter signal” value in experiment [4] and in experiment [5] were 1.25 ± 0.26 and 1.02 ± 0.039, respectively.
On the same counts, the results for `CCCSc1ccc2[nH]c(NC(=O)OC)nc2c1` are 0.966 ± 0.039, 0.893 ± 0.17, 0.986 ± 0.016, 1.1 ± 0.028 and 1.04 ± 0.1.
`CC1=CC2C(CC1=O)C(C)=CCC2C(C)C` (stereo not given): the cell viability in experiment [1] turned out to be 0.983 ± 0.095; in experiment [2] it was 0.971 ± 0.084; in experiment [3], 1 ± 0.012. The “TCF/Wnt firefly luciferase reporter signal” value in experiment [4] was 0.987 ± 0.1; in experiment [5] it was 0.945 ± 0.19.
Taken in the same sequence, the figures for `COc1ccc(-c2cc(=O)c3c(O)cc(OC)c(OC)c3o2)c(OC)c1` were 0.978 ± 0.088, 0.988 ± 0.016, 1.02 ± 0.064, 0.9025 ± 0.005 and 0.896 ± 0.067.
On the same counts, the results for `N[C@@H](CCC(=O)N[C@@H](CS)C(=O)NCC(=O)O)C(=O)O` are 1.03 ± 0.042, 1.06 ± 0.11, 1.02, 1.03 and 1.13 ± 0.13.
On the same counts, the results for `CCCOc1ccc(C(=O)OCCN(CC)CC)cc1N` are 0.9545 ± 0.0064, 0.994 ± 0.051, 0.95 ± 0.038, 0.97 ± 0.057 and 1.095 ± 0.0071.
Turning to `COC(=O)c1c(C)cc(OC)cc1O`, the cell viability in experiment [1] worked out at 0.99 ± 0.071; in experiment [2] it was 1.03 ± 0.081; in experiment [3], 0.951 ± 0.05. For the same compound, the “TCF/Wnt firefly luciferase reporter signal” value was determined as 0.885 ± 0.047 in experiment [4] and 0.869 ± 0.08 in experiment [5].
Turning to `CCOC(=O)c1c(C)c(Cl)c(O)c(Cl)c1O`, the results for the cell viability in experiment [1], in experiment [2] and in experiment [3] were 0.991 ± 0.042, 0.987 ± 0.013 and 0.9025 ± 0.0078, respectively. In addition, the results for the “TCF/Wnt firefly luciferase reporter signal” value in experiment [4] and in experiment [5] were 0.966 ± 0.013 and 0.994 ± 0.052, respectively.
On the same counts, the results for `C/C=C/C1=CC(=O)[C@@H](O)[C@@H]1O` [Terrein] are 0.964 ± 0.066, 1.03 ± 0.014, 0.986 ± 0.011, 1.25 ± 0.085 and 1.1 ± 0.11.
On the same counts, the results for `COc1cccc2c1C(=O)c1c(O)c3c(c(O)c1C2=O)C[C@@](O)(C(=O)CO)C[C@@H]3O[C@H]1C[C@H](N)[C@H](O)[C@H](C)O1` are 1.04 ± 0.059, 0.67 ± 0.22, 1.08 ± 0.035, 1.09 ± 0.099 and 0.682 ± 0.11.
On the same counts, the results for `O=c1cc(-c2ccccc2)oc2cc(O)c(O)c(O)c12` are 1.08 ± 0.021, 1.06 ± 0.042, 1.12 ± 0.035, 0.927 ± 0.073 and 1.02 ± 0.037.
Take `O=C1O[C@H](CO)[C@@H](O)[C@H](O)[C@H]1O`: the cell viability turned out to be 1.005 ± 0.0071 in experiment [1], 1.035 ± 0.0071 in experiment [2] and 1.085 ± 0.0071 in experiment [3]. Further, the “TCF/Wnt firefly luciferase reporter signal” value came to 0.949 ± 0.051 in experiment [4] and 0.945 ± 0.13 in experiment [5].
Taken in the same sequence, the figures for `COc1cc2c(cc1OC)-c1c(oc3cc(O)cc(O)c3c1=O)CO2` were 0.988 ± 0.12, 0.972 ± 0.096, 0.972 ± 0.0042, 1.22 ± 0.05 and 1.03 ± 0.035.
With `O=C1NS(=O)(=O)c2ccccc21`, the cell viability stood at 0.973 ± 0.052 in experiment [1], 1.1 ± 0.085 in experiment [2] and 1.03 ± 0.044 in experiment [3]. For the same compound, the “TCF/Wnt firefly luciferase reporter signal” value was determined as 1.1 ± 0.042 in experiment [4] and 0.96 ± 0.14 in experiment [5].
On the same counts, the results for `CC(C)(C)NC[C@H](O)COc1cccc2c1CCCC2=O` are 0.99 ± 0.043, 1.03 ± 0.075, 0.9555 ± 0.0035, 0.886 ± 0.0085 and 0.981 ± 0.084.
Taken in the same sequence, the figures for `CC1(C)C=Cc2c(cc3occ(-c4ccc5c(c4)OCO5)c(=O)c3c2O)O1` were 0.951 ± 0.083, 0.926 ± 0.17, 0.952 ± 0.042, 0.909 ± 0.012 and 1 ± 0.042.
On the same counts, the results for `NC(=O)c1ncn([C@@H]2O[C@H](CO)[C@@H](O)[C@H]2O)n1` are 1.12 ± 0.035, 1.04 ± 0.064, 1.01 ± 0.021, 1.22 ± 0.23 and 0.986 ± 0.09.
With `CNCCCN1c2ccccc2CCc2ccccc21`, the cell viability came to 0.994 ± 0.023 in experiment [1], 0.933 ± 0.013 in experiment [2] and 0.909 ± 0.041 in experiment [3]. Further, the “TCF/Wnt firefly luciferase reporter signal” value worked out at 0.868 ± 0.035 in experiment [4] and 0.934 ± 0.045 in experiment [5].
In the case of `CC[C@]1(O)C[C@@H]2CN(CCc3c([nH]c4ccccc34)[C@@](C(=O)OC)(c3cc4c(cc3OC)N(C)[C@H]3[C@@](O)(C(=O)OC)[C@H](OC(C)=O)[C@]5(CC)C=CCN6CC[C@]43[C@@H]65)C2)C1`, the cell viability in experiment [1] is 0.879 ± 0.16; in experiment [2], 0.477 ± 0.019; in experiment [3] it was 1.1 ± 0.035. Besides, the “TCF/Wnt firefly luciferase reporter signal” value in experiment [4] amounted to 0.803 ± 0.15; in experiment [5], 0.867 ± 0.2.
On the same counts, the results for `CN(C)CCCN1c2ccccc2Sc2ccccc21` are 0.908 ± 0.056, 0.908 ± 0.032, 0.96 ± 0.071, 0.92 ± 0.021 and 0.895 ± 0.069.
Turning to `CCCCCCCCCCCCCCCCCCCCCCO`, the cell viability in experiment [1] amounted to 1.04 ± 0.076; in experiment [2], 0.941 ± 0.065; in experiment [3], 0.97 ± 0.036. In addition, the figures for the “TCF/Wnt firefly luciferase reporter signal” value in experiment [4] and in experiment [5] were 0.869 ± 0.032 and 0.927 ± 0.066, respectively.
Taken in the same sequence, the figures for `CCOC(N)=O` were 1.01 ± 0.021, 1.04 ± 0.16, 0.949 ± 0.018, 1.035 ± 0.0071 and 0.982 ± 0.054.
Taken in the same sequence, the figures for `COc1ccc(-c2coc3c(O)c(OC)ccc3c2=O)cc1` were 0.969 ± 0.073, 0.984 ± 0.08, 0.99 ± 0.014, 1 ± 0.12 and 1.01 ± 0.095.
On the same counts, the results for `C=CC(C1=CC(=O)C(OC)=CC1=O)c1ccc(O)cc1` (stereo not given) are 1.01, 1.1 ± 0.021, 1.02, 0.879 ± 0.0028 and 0.877 ± 0.12.
Consider `COc1cc(NS(=O)(=O)c2ccc(N)cc2)nc(OC)n1`, for which the results for the cell viability in experiment [1], in experiment [2] and in experiment [3] were 0.9765 ± 0.0092, 0.924 ± 0.031 and 0.956 ± 0.063, respectively. For the same compound, the results for the “TCF/Wnt firefly luciferase reporter signal” value in experiment [4] and in experiment [5] were 0.895 ± 0.28 and 0.8105 ± 0.0064, respectively.
Taken in the same sequence, the figures for `C/C=C/C=C/C1C=CC2CC(C)CCC2C1(C)/C(O)=C1/C(=O)NC(C(C)O)C1=O` (stereo not given) [Altersetin] were 1 ± 0.023, 0.974 ± 0.018, 1 ± 0.011, 1 ± 0.043 and 0.923 ± 0.052.
On the same counts, the results for `NC(=O)NCCC[C@H](N)C(=O)O` are 1 ± 0.12, 1 ± 0.051, 1.015 ± 0.0071, 0.944 ± 0.043 and 0.864 ± 0.083.
`CC1(C)O[C@@H]2C[C@H]3[C@@H]4CCC5=CC(=O)C=C[C@]5(C)[C@H]4[C@@H](O)C[C@]3(C)[C@]2(C(=O)CO)O1`: the cell viability in experiment [1] came out at 0.999 ± 0.03; in experiment [2] it was 1.06 ± 0.05; in experiment [3], 0.977 ± 0.033. For the same compound, the “TCF/Wnt firefly luciferase reporter signal” value in experiment [4] amounted to 0.979 ± 0.086; in experiment [5], 0.9755 ± 0.0078.
Taken in the same sequence, the figures for `CCN(CC)CCNC(=O)COc1ccc(OC)cc1` were 0.875 ± 0.03, 0.928 ± 0.035, 0.973 ± 0.038, 1.09 ± 0.064 and 1.02 ± 0.029.
Taken in the same sequence, the figures for `C[C@]12CCC(=O)C=C1CC[C@@H]1[C@@H]2[C@@H](O)C[C@@]2(C)[C@H]1CC[C@]2(O)C(=O)CO` were 1.06 ± 0.071, 1.05 ± 0.057, 1.04 ± 0.028, 0.951 ± 0.11 and 0.935 ± 0.04.
